CYP2C9 activ = CYP2C9 (human) activation; P11712; recombinant CYP2C9, luciferin-H conversion, luminescence; active compounds read high; factor 1 = untreated enzyme, 0 = blocked; activation factor at 5 µM; 96,000 tested, 1.4% active;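 active means activation factor of 2 or more for CYP2C9 at a 5 µM dose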;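 further: 0 = sulfaphenazole-blocked wells and 1 = vehicle-only wells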
CYP2C9 inh = human CYP2C9 inhibition | CYP2C9 Supersomes, luciferin-H conversion, luminescence | inhibition, % at 5 µM | 96,000 tested, 20% active | AID 777;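 active means blocking of liver enzyme CYP2C9 beyond about 50% at 5 µM, limit read from the data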
PLAP activator = activates human placental alkaline phosphatase; purified PLAP enzyme, luminescent substrate read-out; active compounds read high; activation fold at 20 µM; 96,000 tested, 1.2% active; AID 696; in the data active means activation fold above about 2
Target sequence (P05187 whole entry, looked up): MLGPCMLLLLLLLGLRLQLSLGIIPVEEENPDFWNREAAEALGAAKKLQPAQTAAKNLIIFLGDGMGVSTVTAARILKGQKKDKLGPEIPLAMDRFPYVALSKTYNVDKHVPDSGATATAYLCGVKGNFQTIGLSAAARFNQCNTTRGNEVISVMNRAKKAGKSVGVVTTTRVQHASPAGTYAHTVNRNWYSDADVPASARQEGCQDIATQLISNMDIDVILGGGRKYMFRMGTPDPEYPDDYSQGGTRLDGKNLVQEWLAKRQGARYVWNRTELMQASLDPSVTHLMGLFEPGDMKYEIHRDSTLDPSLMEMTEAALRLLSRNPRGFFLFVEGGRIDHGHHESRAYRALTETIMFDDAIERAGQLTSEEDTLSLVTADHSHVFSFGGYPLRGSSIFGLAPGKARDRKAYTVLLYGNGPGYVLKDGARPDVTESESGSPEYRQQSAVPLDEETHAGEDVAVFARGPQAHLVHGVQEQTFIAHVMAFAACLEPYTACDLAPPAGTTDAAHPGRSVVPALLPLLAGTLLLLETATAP
CYP2C19 act = cytochrome P450 2C19 (human) activation; recombinant CYP2C19, luciferin-H EGE luminescence; active compounds read high; 0 = fully inhibited enzyme, 1 = untreated enzyme; activation factor at 5 µM; 96,000 tested, under 10 active; AID 1025;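 active means activation factor of at least 2 at 5 µM in the primary screen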;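 further: 0 = wells with 2.5 mM tranylcypromine and 1 = vehicle-only wells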
CYP2C19 inhib = inhibitors of human CYP2C19; 96,000 tested, 21% active; CYP2C19 Supersomes, luciferin-H EGE luminescence, 30 min; P33261; inhibition, % at 5 µM;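 active means CYP2C19 inhibition above a set limit at 5 µM in the primary screen, cut at about 50% in these data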;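 further: plate controls were negative control wells for no effect and 2.5 mM tranylcypromine positive control for full effect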
The depositor's hits bear a star. This is a sample that favours compounds with a hit; in the whole collection about 31% have one here.

SMILES	CYP2C9 activ	CYP2C9 inh	PLAP activator	CYP2C19 act	CYP2C19 inhib
COc1cc(C(=O)Nc2cc(C(F)(F)F)ccc2Cl)cc(OC)c1OC	0.8	20	0.9	0.9	12
Cc1ccc(S(=O)(=O)N2CCC(C(=O)NCc3ccncc3)CC2)cc1	0	99*	1.1	0.2	84*
CCN(CC)c1ccc(-c2nnc(SCC(=O)Nc3ccccc3C#N)n2-c2ccccc2)cc1	0.3	74*	1.3	0.5	52*
Cc1cc(C)c(C#N)c(SCC(O)CS(=O)(=O)Cc2ccccc2)n1 (stereo not drawn)	0.3	72*	1.1	0	97*
COc1ccc(OC)c(/C=N/NC(=O)CCCC(=O)Nc2cccc(Br)c2)c1	0.2	75*	1.3	0.7	35
O=C(CCC(=O)c1cccs1)Nc1ccc(F)c(F)c1F	1	-4	1	0.3	66*
CCOC(=O)c1c(C)[nH]c(C)c1C(=O)CSc1nnc(-c2cc(OC)c(OC)c(OC)c2)o1	0.7	26	1.2	0.8	15
COC(=O)c1[nH]c2ccc(Br)cc2c1NC(=O)CN1CCCc2ccccc21	0.1	88*	1	0.8	16
COc1cc(NC2c3ccccc3C(=O)N2c2ccc(C)cn2)cc(OC)c1OC (stereo not drawn)	0.6	38	1.5	0.5	46
CC(C)CN1C(=O)NC(NC(=O)c2ccco2)(C(F)(F)F)C1=O (stereo not drawn)	0.8	16	1.4	0.4	56*
CCOC(=O)Cn1c(=NC(=O)CSC(C)=O)sc2cc(F)ccc21	0.8	16	1	0.7	35
Cn1c(=O)c2c(SCc3cccnc3)nc(C3CC3)nc2n(C)c1=O	0.4	57*	0.9	0.1	88*
COc1ccc(-n2c(/C=C(\C)O)nc(=O)c3c(C)cc(C)nc32)cc1	0.7	27	1.5	1	5
Cc1ccc(C(=O)Nc2ccc3c(c2)OCO3)cc1S(=O)(=O)N1CCCC1	0.4	58*	0.8	0.5	46
O=C(NN1C(=O)c2ccccc2NC1c1ccccn1)c1ccc(Br)cc1 (stereo not drawn)	0.7	33	1.1	1.1	-10
Cc1n[nH]c(C)c1S(=O)(=O)N1CCCC(C(=O)Nc2nccs2)C1 (stereo not drawn)	0.3	73*	1	0.4	61*
CCOc1ccc2nc(NC(NC(C)=O)(C(=O)OC)C(F)(F)F)sc2c1 (stereo not drawn)	0.9	6	1.5	0.4	58*
C=C(C)c1cccc(C(C)(C)NC(=O)NCCCN2CCCC2=O)c1	0.9	13	2.3*	0.9	11
CC(C)CNC(=O)NC(=O)CSc1nc2ccccc2n1CC(C)C	1.1	-8	0.9	0.5	47
Cc1nc2c(cnn2-c2ccccc2Cl)c(=O)n1-c1ccc(C(C)C)cc1	1.2	-22	1.2	0.8	18
CCNc1nc(SC(C)C(=O)OC)nc(N2CCOCC2)n1 (stereo not drawn)	0.7	34	1.4	0.7	27
O=C(NCCc1ccc(Cl)cc1)C1CCC(=O)N1Cc1ccc(F)cc1 (stereo not drawn)	0.3	66*	1.7	0.3	73*
CCOc1ccccc1NC(=O)CSc1nc2c(c(=O)n1C)SC(C)C2 (stereo not drawn)	0.4	61*	1.2	0.8	16
CCC(C)c1ccc(NC(=O)c2cccnc2)cc1 (stereo not drawn)	0.7	31	0.8	0.9	6
N[C@@H](Cc1ccccc1)c1nnc(SCc2ccccc2Cl)o1	0.6	36	1.2	0.2	79*
SMILES	CYP2C9 activ	CYP2C9 inh	PLAP activator	CYP2C19 act	CYP2C19 inhib
Cc1cc2nc(-c3ccc(NC(=O)C(C)C)cc3)oc2cc1C	1.4	-35	0.9	1	2
CCn1c(=O)n(CC(=O)N2CC(C)CC(C)C2)c(=O)c2ccccc21 (stereo not drawn)	1	3	1.1	0.7	25
CN(C)c1ccc(-c2ccncc2)cc1	0.5	50	0.9	0	98*
c1ccc(-c2noc(-c3cccnc3)n2)nc1	1	3	0.9	0.7	25
CCc1ccc(NC(=O)CSc2nnc(Cc3cccn3C)n2-c2ccc(OC)cc2)cc1	0.1	85*	1.4	0.5	52*
CC(C)c1ccc(OCc2ccc(C(=O)N3CCN(c4ccccn4)CC3)cc2)cc1	0.6	43	1	0.7	27
Cc1ccc2oc(-c3cccc(NC(=O)Cc4cccs4)c3)nc2c1	0.2	84*	0.8	0.8	21
COc1cc(OC)c(N2CC34C=CC(O3)C(C(=O)O)C4C2=O)cc1Cl (stereo not drawn)	1.1	-7	1.2	1	-4
O=C(CSc1nnc(-c2ccccc2Cl)n1Cc1ccco1)Nc1ccc2c(c1)OCCO2	0.1	93*	1.7	0.1	90*
CC(CCc1ccccc1)NC(=O)CN1CCN(Cc2ccc(Cl)cc2)C1=O (stereo not drawn)	0.4	56*	1.5	0.3	71*
OC(Cc1nc2ccccc2[nH]1)c1ccccc1Cl (stereo not drawn)	0.8	15	1.1	0.5	49
COc1ccc(CNC(=O)/C=C/c2cc([N+](=O)[O-])ccc2OC(F)F)cc1	1	-2	0.8	0.9	7
CCN(CC)CCCN1C(=O)C(=O)/C(=C(/O)c2ccc3c(c2)CC(C)O3)C1c1cccnc1 (stereo not drawn)	1.2	-17	0.9	1.1	-6
Cn1c(CNC(=O)c2ccc(F)cc2)nc2ccccc21	1.4	-38	1.2	0.3	72*
CCCc1cc(C(=O)N/N=C/c2ccc(C)o2)c2ccccc2n1	0.4	64*	1.3	0.8	18
C=CCn1c(SCC(=O)Nc2nnc(CC)s2)nnc1-c1cccnc1	1	0	1.1	1.1	-7
O=C(NNC(=O)c1cccc2ccccc12)c1ccco1	1.4	-44	1.8	1	4
CN(C(=S)NC(=O)CCCOc1ccc(Cl)cc1Cl)c1ccccc1	0.6	43	1.1	0.6	40
CCC(Nc1nc(-c2ccccc2)nc2ccccc12)C(=O)O (stereo not drawn)	0.7	27	1.7	1	3
CN(C)c1ccc(-c2nn3c(-c4ccc(Cl)cc4)nnc3s2)cc1	0.7	31	1.6	0.8	20
Clc1ccc(SCc2cc(-c3ccccc3)no2)cc1	1	4	0.8	0.7	35
CC(=O)C1C(c2ccco2)c2c(noc2C)CC1(C)O (stereo not drawn)	1	4	1	1.1	-5
O=C(c1ccco1)N1CCN(c2ccc(S(=O)(=O)N3CCCC3)cc2)CC1	0.9	14	0.9	1.1	-12
O=C(CSc1nnc(-c2ccco2)c(-c2ccco2)n1)Nc1ccccc1	0.3	73*	1.1	0.7	28
CC1(C)C(=O)Nc2ccccc2N1C(=O)COc1ncnc2c(Cl)cc(Cl)cc12	0.5	49	1.1	0.2	77*
Cc1cc(C)n(C2CCCCC2OC(=O)c2ccccc2F)n1 (stereo not drawn)	0.6	41	1	0.6	38
